Records with an inconclusive call do not appear. The source made the active and inactive calls.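 The calls were made as follows, unless noted: active = viability at or below 10% of carrier control in both of two separate runs; inconclusive = viability at or below 10% in only one of the two runs; inactive = the rest.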
Key:
[1] = Her2 expression decrease, cell viability multiplex – SKBR3 breast tumor cells, AlphaScreen, ATP viability, primary screen (AID 461;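 active = Her2 level under about 52% in both replicate screens, with viability over 70% of control, limit read from the data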;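 as to Her2 level: lower value means less Her2 protein in the cells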;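 as to viability: percent of carrier control wells set as 100% viability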); settings: SKBR3 Her2 protein level, 18-24 h, measured here: SKBR3 viability, ATP luminescence, at 10 µM
[2] = target: Receptor tyrosine-protein kinase erbB-2 (Homo sapiens) (UniProt P04626); assay: as above; settings: 18-24 h, at 10 µM, stronger effect = lower value
[3] = reduced viability of SK-BR-3 breast cancer cells – cell-based, 24 h, human, pilot screen (AID 572); settings: SK-BR-3 viability, CellTiter-Glo luminescence, at 10 µM, stronger effect = lower value;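 also: compound exposure lasted between 18 and 24 h rather than exactly 24 h; 100% = carrier-treated control wells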
[4] = HUVEC growth inhibition – cell-based, human, primary screen (AID 575;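 active = viability at or below 30% in both replicate assays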;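 also: 100% = median of untreated cell wells with 0.1% DMSO on each plate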); settings: HUVEC proliferation, CellTiter-Glo luminescence, 72 h; at 10 µM; stronger effect = lower value
[5] = H69AR cell proliferation blockers – human, duplicate replicates, primary screen (AID 580;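 active = viability at or under a set limit in both replicates, limit being median viability minus 3 SD, cut at about 48% in these data, passing the limit was not always enough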;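 also: 100% = mean luminescence of untreated wells and 0% = no signal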); settings: H69AR lung tumor cells viability, ATP luminescence, 72 h; at 10 µM; stronger effect = lower value
[6] = MRP1 drug-resistance reversers in H69AR cells – cell-based, doxorubicin co-treatment, pilot screen (AID 601;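 active = viability loss from added drug above about 55%, and viability with drug at most 40%, in both replicates, limit read from the data, passing the limit was not always enough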); settings: CellTiter-Glo, 72 h, at 10 µM; for differential viability (reversal): stronger effect = higher value
[7] = yeast transport mutant growth inhibition pilot in 384-well plates, post-Golgi transport modulator project (AID 636; in the data active = inhibition above about 31%); settings: absorbance 615 nm, about 18 h, stronger effect = higher value
[8] = growth suppression of yeast trafficking mutant, preliminary HTS, modulators of trafficking downstream of Golgi apparatus project, 1536-format plate, OD 615 nm (AID 637; in the data active = inhibition above about 30%); settings: yeast transport mutant growth, absorbance 615 nm, 18 h; stronger effect = higher value
[9] = S. cerevisiae growth inhibition in permissive medium (OD615), pilot counter-assay for S. cerevisiae lifespan shortening project, permissive growth control (AID 705;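 active = growth inhibition above 25% in both replicates, a cutoff set 3 SD above the mean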); settings: OD615, 24 h, at 10 µM, stronger effect = higher value
[10] = S. cerevisiae growth inhibition in restrictive medium, OD615, pilot screen, restrictive growth control, yeast lifespan reduction project (AID 706;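 active = growth inhibition above a set limit, 3 SD over mean compound inhibition, in both replicates, cut at about 43% in these data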;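 also: modified DeaD lifespan yeast strain shifted to restrictive glucose medium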); settings: OD615, 48 h, at 10 µM, stronger effect = higher value
[11] = doxorubicin toxicity protection in MRP-1 cells – H69AR cells, CellTiter-Glo, duplicate, MRP-1 activator project, pilot screen (AID 807;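 active = viability increase at or above a cutoff of the median across tested compounds plus 3 SD, cut at about 8.5% in these data, passing the limit was not always enough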;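 also: compound pretreatment 18-22 h then 72 h combined with doxorubicin; 0% = doxorubicin alone and 100% = vehicle without doxorubicin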); settings: H69AR viability with doxorubicin, CellTiter-Glo luminescence; at 10 µM; stronger effect = higher value
[12] = viability of HCT116 without oncogenic beta-catenin – human colon tumor cells, pilot screen (AID 823;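 active = cell viability at or below a set limit in both duplicate runs, the limit being the all-compound median minus 4 SD, cut at about 23% in these data, passing the limit was not always enough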;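 also: 0% = wells killed by 20 µM Hyamine and 100% = untreated DMSO cell wells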); settings: HCT116 beta-catenin knockout viability, CellTiter-Glo, 60 h; at 10 µM; stronger effect = lower value
[13] = viability of PTEN-null HCT116 cells – cell-based, HCT116 clonal line, CellTiter-Glo, pilot screen (AID 824;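 active = viability at or below 27.92% in each of two runs, the all-compound median minus 4 SD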;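 also: 0% = 20 µM Hyamine control and 100% = vehicle cell control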); settings: HCT116 PTEN-deleted viability, 60 h, at 10 µM, stronger effect = lower value
[14] = RAM pathway blockade in budding yeast – dse1pr::URA3 reporter, 5-FOA selection, pilot screen (AID 869;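 active = inhibition over a set limit, the all-compound mean plus 3 SD, in both replicate runs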;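 also: 0% = DMSO wells with no growth and 100% = 10 µM 1-NA-PP1 with full growth; RAM network block rescues cells from 5-FOA so hits raise OD615 growth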); settings: S. cerevisiae dse1pr::URA3 5-FOA growth, OD615, 2 d; at 10 µM; stronger effect = higher value; strain carries analog-sensitive mutant Cbk1 kinase
[15] = RAM signaling pathway blockade in yeast – S. cerevisiae, Pdr1DBD-CYC8 efflux-inhibited sensitized strain, primary screen (AID 1298;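 active = RAM network inhibition above 8.4% in each of two replicates, 3 SD over the compound average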;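 also: 0% = DMSO untreated cells without growth and 100% = 10 µM 1-NA-PP1 full growth; higher means more yeast growth rescued from 5-FOA killing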); settings: S. cerevisiae cbk1-as DSE1-URA3 strain, 5-FOA growth OD615, 2 d; at 50 µM; stronger effect = higher value
[16] = H69AR cells + 2 uM doxorubicin, measured here: viability with 2 uM doxorubicin, stronger effect = lower value
[17] = H69AR cells, compound alone cytotoxicity

Chain of Receptor tyrosine-protein kinase erbB-2 (Homo sapiens) (P04626 whole entry, looked up): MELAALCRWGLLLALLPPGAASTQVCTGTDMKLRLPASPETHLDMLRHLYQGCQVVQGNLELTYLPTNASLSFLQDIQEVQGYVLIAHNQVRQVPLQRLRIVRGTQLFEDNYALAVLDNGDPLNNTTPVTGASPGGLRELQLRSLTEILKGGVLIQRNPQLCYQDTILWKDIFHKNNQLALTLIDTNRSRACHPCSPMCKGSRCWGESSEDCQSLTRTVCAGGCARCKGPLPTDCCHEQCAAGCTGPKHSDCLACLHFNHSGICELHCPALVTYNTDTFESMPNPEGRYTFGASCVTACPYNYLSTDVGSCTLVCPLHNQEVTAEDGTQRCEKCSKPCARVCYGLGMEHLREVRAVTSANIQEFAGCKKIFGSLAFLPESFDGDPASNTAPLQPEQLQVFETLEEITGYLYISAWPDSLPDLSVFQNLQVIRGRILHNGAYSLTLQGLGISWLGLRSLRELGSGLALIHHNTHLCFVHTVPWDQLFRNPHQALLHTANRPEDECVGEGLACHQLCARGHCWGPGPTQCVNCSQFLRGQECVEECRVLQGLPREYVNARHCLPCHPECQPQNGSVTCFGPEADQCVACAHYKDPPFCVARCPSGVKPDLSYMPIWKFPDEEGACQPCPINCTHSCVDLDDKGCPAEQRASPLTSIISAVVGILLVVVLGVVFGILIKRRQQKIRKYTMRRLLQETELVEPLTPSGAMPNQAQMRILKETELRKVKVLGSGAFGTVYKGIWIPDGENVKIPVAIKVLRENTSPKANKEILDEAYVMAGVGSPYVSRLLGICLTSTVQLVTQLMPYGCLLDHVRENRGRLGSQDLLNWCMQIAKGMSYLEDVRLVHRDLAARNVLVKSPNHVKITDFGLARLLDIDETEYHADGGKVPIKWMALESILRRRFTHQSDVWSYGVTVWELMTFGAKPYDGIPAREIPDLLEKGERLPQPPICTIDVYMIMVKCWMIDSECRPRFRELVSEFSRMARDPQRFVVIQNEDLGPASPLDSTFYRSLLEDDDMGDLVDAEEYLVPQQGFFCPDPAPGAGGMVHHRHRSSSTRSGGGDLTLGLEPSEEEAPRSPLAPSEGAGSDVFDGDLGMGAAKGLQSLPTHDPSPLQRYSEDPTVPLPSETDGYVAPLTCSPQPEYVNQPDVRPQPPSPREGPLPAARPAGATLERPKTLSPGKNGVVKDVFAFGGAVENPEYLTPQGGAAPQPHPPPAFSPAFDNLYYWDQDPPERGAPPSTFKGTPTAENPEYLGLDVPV

Compound | viability [1] [%] | Her2 level [2] | viability [3] | viability [4] | viability [5] | differential viability (reversal) ([6]; H69AR cells + 2 uM doxorubicin) | viability [6, 16] [%] | viability [6, 17] [%] | inhibition [7] | inhibition [8] | growth inhibition [9] | growth inhibition [10] | viability increase [11] | viability [12] | viability [13] | inhibition [14] | RAM network inhibition [15]
Cc1csc(NC(=O)C(Cc2ccccc2)n2cccc2)n1 (stereo not drawn) | 91.5 | 87% (inactive) | 91.5% (inactive) | 101% (inactive) | 87.6% (inactive) | 5.21% (inactive) | 82.4 | 87.6 | -3.73% (inactive) | 6.56% (inactive) | -13.9% (inactive) | -8.47% (inactive) | -5.96% (inactive) | 73.8% (inactive) | 73.1% (inactive) | 1.32% (inactive) | 6.15% (inactive)
CCCOc1ccc(NC2=CC(=O)CC(C)(C)C2)cc1 | 100 | 103% (inactive) | 100% (inactive) | 87.2% (inactive) | 100% (inactive) | 7.44% (inactive) | 93 | 100 | -6.89% (inactive) | 2.13% (inactive) | -2.65% (inactive) | -14.7% (inactive) | 1.27% (inactive) | 95.4% (inactive) | 94.2% (inactive) | 3.14% (inactive) | 6.91% (inactive)
Clc1ccc(Nc2ncnc3c2cnn3-c2ccccc2)cc1 | 116 | 90.5% (inactive) | 116% (inactive) | 86% (inactive) | 78.7% (inactive) | 7.29% (inactive) | 71.4 | 78.7 | -4% (inactive) | 0% (inactive) | -10.8% (inactive) | -13.1% (inactive) | -2.81% (inactive) | 81.7% (inactive) | 74.8% (inactive) | 0.855% (inactive) | -0.47% (inactive)
O=C1NC2(Nc3ccccc31)C(=O)Nc1ccccc12 (stereo not drawn) | 99 | 83% (inactive) | 99% (inactive) | 86.8% (inactive) | 156% (inactive) | 58.3% (inactive) | 97.3 | 156 | -4.86% (inactive) | -3.44% (inactive) | 0.15% (inactive) | -6.17% (inactive) | -3.77% (inactive) | 98.8% (inactive) | 85.2% (inactive) | 1.85% (inactive) | 2.35% (inactive)
C=C(C)c1cccc(C(C)(C)NC(=O)NCC2CCCO2)c1 (stereo not drawn) | 94 | 98% (inactive) | 94% (inactive) | 79.9% (inactive) | 93.7% (inactive) | 7.16% (inactive) | 86.5 | 93.7 | 0.77% (inactive) | -8.5% (inactive) | -6.62% (inactive) | -9.92% (inactive) | -0.54% (inactive) | 94.7% (inactive) | 96.2% (inactive) | 1.77% (inactive) | 1.07% (inactive)
N#Cc1ccc(-c2csc(NC(=O)C3CC3)n2)cc1 | 95.5 | 91% (inactive) | 95.5% (inactive) | 109% (inactive) | 91.9% (inactive) | 6.75% (inactive) | 85.1 | 91.9 | -2.93% (inactive) | 0.16% (inactive) | -18.1% (inactive) | -2.02% (inactive) | 3.47% (inactive) | 103% (inactive) | 88.9% (inactive) | 2.53% (inactive) | 4.29% (inactive)
CCCc1cc(C(=O)Nc2sc3c(c2C#N)CCC3)no1 | 86.5 | 77.5% (inactive) | 86.5% (inactive) | 58% (inactive) | 29.8% (active) | -25.9% (inactive) | 55.6 | 29.8 | -2.05% (inactive) | -4.5% (inactive) | 4.12% (inactive) | 0.215% (inactive) | -2.05% (inactive) | 92.2% (inactive) | 87.1% (inactive) | -0.06% (inactive) | -1.49% (inactive)
O=C(O)CC(NC(=O)c1ccccc1NC(=O)c1ccccc1)C(=O)O (stereo not drawn) | 86.5 | 154% (inactive) | 86.5% (inactive) | 93.5% (inactive) | 97.2% (inactive) | 6.64% (inactive) | 90.5 | 97.2 | 3.97% (inactive) | 35.3% (active) | -0.82% (inactive) | -3.04% (inactive) | -0.74% (inactive) | 108% (inactive) | 96.5% (inactive) | 0.785% (inactive) | 0.47% (inactive)
COC(=O)CN1C(=O)CC(C)(C)S(=O)c2ccccc21 (stereo not drawn) | 114 | 110% (inactive) | 114% (inactive) | 118% (inactive) | 99.3% (inactive) | 8.85% (inactive) | 90.4 | 99.3 | -4.4% (inactive) | 16.3% (inactive) | -14.5% (inactive) | -3.88% (inactive) | -0.45% (inactive) | 107% (inactive) | 99.7% (inactive) | 0.32% (inactive) | 2.09% (inactive)
O=C(CN1CCN(Cc2ccc(F)cc2Cl)C1=O)NCCCN1CCOCC1 | 99 | 104% (inactive) | 99% (inactive) | 95.2% (inactive) | 102% (inactive) | 14% (inactive) | 87.8 | 102 | -3.07% (inactive) | -5.08% (inactive) | -6.96% (inactive) | 8.75% (inactive) | -0.41% (inactive) | 94.5% (inactive) | 97.3% (inactive) | 0.47% (inactive) | 1.91% (inactive)
COc1cc2c(cc1OC)CN(C(=O)CSc1nnc3scc(-c4ccccc4)n13)CC2 | 96 | 97% (inactive) | 96% (inactive) | 86.7% (inactive) | 85.3% (inactive) | 8.16% (inactive) | 77.2 | 85.3 | -0.53% (inactive) | -3.77% (inactive) | 16.4% (inactive) | 69% (active) | -3.13% (inactive) | 99.4% (inactive) | 94.6% (inactive) | 1.08% (inactive) | 3.4% (inactive)
CC1(C)CC(=O)C(C=NCCO)=C(O)C1 | 100 | 97.5% (inactive) | 100% (inactive) | 113% (inactive) | 91.2% (inactive) | 2.35% (inactive) | 88.9 | 91.2 | -6.08% (inactive) | 5.83% (inactive) | 5.08% (inactive) | -3.12% (inactive) | 1.5% (inactive) | 102% (inactive) | 101% (inactive) | 1.19% (inactive) | 2.26% (inactive)
c1ccc(Cn2nnc3c(N4CCCCCC4)ncnc32)cc1 | 94 | 88% (inactive) | 94% (inactive) | 57.5% (inactive) | 69.9% (inactive) | -13.9% (inactive) | 83.8 | 69.9 | -5.87% (inactive) | 2.83% (inactive) | -13% (inactive) | -8.65% (inactive) | -0.65% (inactive) | 40% (inactive) | 33.6% (inactive) | 0.74% (inactive) | 5.41% (inactive)
CCc1ccc(C2CC(c3cccc(OC)c3)n3nc(N)nc3N2)cc1 (stereo not drawn) | 90 | 92% (inactive) | 90% (inactive) | 113% (inactive) | 105% (inactive) | 7.42% (inactive) | 97.5 | 105 | 2.31% (inactive) | 4.83% (inactive) | -0.21% (inactive) | 12% (inactive) | 2.74% (inactive) | 93.3% (inactive) | 81.1% (inactive) | 1.21% (inactive) | 4.95% (inactive)
O=C(c1ccc2nc(N3CCOCC3)sc2c1)N1CCCC1 | 94 | 96% (inactive) | 94% (inactive) | 93.6% (inactive) | 108% (inactive) | 18.8% (inactive) | 89.4 | 108 | -1.41% (inactive) | 9.17% (inactive) | -2.18% (inactive) | -7.76% (inactive) | -2.73% (inactive) | 99.1% (inactive) | 95.4% (inactive) | -0.14% (inactive) | 1.02% (inactive)
CCOc1ccc(NC(=O)CSc2nnc(COc3c(C)cccc3C)o2)cc1 | 95 | 102% (inactive) | 95% (inactive) | 86.7% (inactive) | 80.6% (inactive) | -5.7% (inactive) | 86.3 | 80.6 | -4.93% (inactive) | -2.83% (inactive) | -9.38% (inactive) | -14.3% (inactive) | -1.9% (inactive) | 98.9% (inactive) | 98.3% (inactive) | 3.71% (inactive) | 8.74% (inactive)
Cn1cccc1Cc1nnc(SCC(=O)NCC2CCCO2)n1-c1ccc(F)cc1 (stereo not drawn) | 97.5 | 90% (inactive) | 97.5% (inactive) | 106% (inactive) | 91% (inactive) | 0.18% (inactive) | 90.9 | 91 | -4.93% (inactive) | -2.33% (inactive) | -11.2% (inactive) | -5.59% (inactive) | -1.1% (inactive) | 108% (inactive) | 94.7% (inactive) | 0.02% (inactive) | 6.15% (inactive)
CC1CCCN(C(=O)c2cc3c(-c4ccc(Cl)cc4)nn(C)c3s2)C1 (stereo not drawn) | 89 | 87% (inactive) | 89% (inactive) | 77.4% (inactive) | 92.5% (inactive) | 0.84% (inactive) | 91.7 | 92.5 | -1.54% (inactive) | 3% (inactive) | -9.3% (inactive) | -3.9% (inactive) | -2.82% (inactive) | 91.4% (inactive) | 93.3% (inactive) | 2.07% (inactive) | 1.62% (inactive)
CC1CCCC(N2CCN(C(=O)c3ccc(F)cc3)CC2)C1 (stereo not drawn) | 95 | 109% (inactive) | 95% (inactive) | 75.4% (inactive) | 91.3% (inactive) | 1.66% (inactive) | 89.6 | 91.3 | 1.2% (inactive) | 3.5% (inactive) | -0.99% (inactive) | -4.36% (inactive) | -0.74% (inactive) | 101% (inactive) | 98.5% (inactive) | 0.22% (inactive) | -0.84% (inactive)
